Assay outcomes (PubChem BioAssay)
Shown is part of a subset that was picked to be rich in hits.
VACV E9 pol inh: vaccinia E9 polymerase processive synthesis inhibition; normalized absorbance, % (test concentration not listed); AID 493162; in vitro processive DNA synthesis, absorbance read-out; active compounds read low; 46,000 compounds, 0.94% hits; in the data active = normalized absorbance mostly below about 85%, no sharp cut-off; inactive = mostly above about 86%
Active calls of the source: *.

Screening CC1=CC(C)(C)N=C(Nc2nc(C)c3cc(C)cc(C)c3n2)N1 returned VACV E9 pol inh 50.1*.
Screening Cc1ccc2oc(=O)c3cc(C(=O)NCCCN4CCCCCC4)sc3c2c1 returned VACV E9 pol inh 68.2*.
`O=C(NO)c1cccc2c1-c1ccccc1/C2=N/O` gave VACV E9 pol inh 72.7.
`O=C(NC(NC1=NCCS1)(C(F)(F)F)C(F)(F)F)c1ccco1` gave VACV E9 pol inh 102.2.
`CC(O)c1nc2ccccc2n1Cc1cccc2ccccc12` (stereo unspecified) gave VACV E9 pol inh 100.7.
Screening N#Cc1c(-c2ccco2)cc(-c2cccs2)nc1OCc1ccc(F)cc1 returned VACV E9 pol inh 89.0.
COc1cccc(-n2cc(C(=O)N(CC(C)C)CC(C)C)c3ccccc3c2=O)c1 was read as VACV E9 pol inh 105.0.
Screening O=C(CN1C(=O)/C(=C\C=C\c2ccccc2)SC1=S)Nc1ccc(F)cc1 returned VACV E9 pol inh 97.8.
For O=C(CNC(=S)N(Cc1ccccc1)Cc1cccs1)NC1CCCCC1 the results were VACV E9 pol inh 77.2*.
Screening COC(=O)c1sc(NC(=O)COc2ccc(OC)cc2)c(C#N)c1C returned VACV E9 pol inh 104.0.
CCc1ccc(-n2c(N(C)Cc3ccccc3)nc3ccccc3c2=O)cc1 was read as VACV E9 pol inh 90.1.
For Cc1ccc(Oc2cc(C#N)c3ccccc3n2)c(-n2nc3ccccc3n2)c1 the results were VACV E9 pol inh 99.7.
CCn1c(=O)c2cc(C(=O)NCCCN3CCCCCC3)sc2c2ccccc21 was read as VACV E9 pol inh 59.8.
For Cc1cccc2nc(CSC(=S)NCc3cccnc3)cn12 the results were VACV E9 pol inh 72.2*.
`Nc1nc2ccccc2n1CCN1CCCCC1` gave VACV E9 pol inh 99.9.
Screening Cc1ccc(CN2COc3c(Cl)cc4c(C)c(C)c(=O)oc4c3C2)cc1 returned VACV E9 pol inh 69.4*.
For N#C/C(=C(\O)c1ccccc1)c1nc2ccccc2c(=O)[nH]1 the results were VACV E9 pol inh 99.3.
`O=C(Nc1nonc1OCCOc1nonc1NC(=O)c1ccccc1)c1ccccc1` gave VACV E9 pol inh 104.7.
For CCCCN(Cc1ccco1)C(=O)c1cc2c(=O)oc3ccc(C)cc3c2s1 the results were VACV E9 pol inh 102.5.
O=C(O)C1CCCCC1C(=O)N1CCN(C(c2ccccc2)c2ccccc2)CC1 (stereo unspecified) was read as VACV E9 pol inh 100.6.
CC1CCN(c2cc(N(C)C)c3noc4c3c2C(=O)c2ccccc2-4)CC1 was read as VACV E9 pol inh 69.9*.
Brc1ccc2ncnc(NCC3CCCO3)c2c1 (stereo unspecified) was read as VACV E9 pol inh 99.0.
`CC(C)N(CCC#N)C(=O)Nc1ccccc1` gave VACV E9 pol inh 113.8.
For CN(C)Cc1c[nH]c2ccccc12 the results were VACV E9 pol inh 98.5.
O=C1NC(=S)S/C1=C\C=C\c1ccccc1 was read as VACV E9 pol inh 86.2*.
For CCn1c2ccccc2c2cc(CN3CCN(Cc4cccc(C)c4)CC3)ccc21 the results were VACV E9 pol inh 99.4.
`O=C(O)c1ccn(COc2ccccc2)n1` gave VACV E9 pol inh 101.4.
Screening COc1ccc(Nc2nc(N3CCN(CCO)CC3)nc3c2cnn3C)cc1Cl returned VACV E9 pol inh 38.3*.
For O=C(O)c1ccccc1-c1c2cc(Br)c(=O)cc-2oc2[c]([Hg])c(O)c(Br)cc12 the results were VACV E9 pol inh 18.4*.
`COc1ccc2oc(-c3ccccc3)cc(=O)c2c1` gave VACV E9 pol inh 77.3.
For O=C1c2cccc3cccc(c23)N1S(=O)(=O)c1ccc(Br)cc1 the results were VACV E9 pol inh 96.0.
`O=C(C/C(=C1/CCc2ccccc2C1=O)c1ccccc1)c1ccccc1` gave VACV E9 pol inh 92.6.
Screening COc1ccc(C(=O)Nc2nc3c(C)cccc3s2)cc1OC returned VACV E9 pol inh 95.4.
CCOC(=O)c1[nH]ncc1Sc1ccc(Cl)cc1 was read as VACV E9 pol inh 101.4.
COC(=O)c1ccccc1C(=O)c1ccccc1 was read as VACV E9 pol inh 91.8.
For CN(Cc1ccccc1)C(=O)CNc1ccc(Br)cc1 the results were VACV E9 pol inh 102.2.
CCOC(Cn1c2ccccc2c2ccccc21)OCC was read as VACV E9 pol inh 99.1.
Cc1ccc(Nc2nc(N3CC(C)OC(C)C3)nc3c2cnn3C)cc1Cl (stereo unspecified) was read as VACV E9 pol inh 97.0.
For COc1ccccc1NCC(=O)n1nc(-c2ccccc2)cc1-c1ccccc1 the results were VACV E9 pol inh 100.1.
CSc1cccc(NS(=O)(=O)c2ccc(-n3cccn3)cc2)c1 was read as VACV E9 pol inh 102.8.
`CCN(CC)S(=O)(=O)c1ccc(Cc2ccc(S(=O)(=O)N(CC)CC)cc2)cc1` gave VACV E9 pol inh 100.6.
For COc1cccc(C2(c3ccc(O)cc3)CCCC2)c1 the results were VACV E9 pol inh 99.0.
